Results: PubChem BioAssay
Calls of active or inactive are those of the source.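 How the source made its calls, unless noted: active means visually confirmed hit in the image check and inhibition above 20%; inconclusive means visually confirmed hit but inhibition not above 20%; inactive means no visual hit in the image check.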

How the values were obtained:
[1] = inhibitors of TNFa-induced NFkB p65 translocation, primary screen, imaging, HUVEC, MLSMR starter and 10KST1 sets (AID 438;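 active means inhibition above 20% together with a positive visual image hit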;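 further: compound added about 3h40 before a 20 min TNFalpha stimulation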;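 on inhibition: signal is the nuclear over cytoplasmic p65 intensity ratio per well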); details: HUVEC TNFa-induced p65 nuclear translocation; cell count: measured here: nuclei count (cytotoxicity indicator), at 2.08 µM; inhibition: at 2 µM, stronger effect = higher value, 0% TNFa-plus-vehicle, 100% no-TNFa wells
[2] = reduction of polyQ htt aggregates in cells – imaging, exon1htt(103Q)mCFP cells, high-content imaging, primary screen (AID 483;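 active means visual image review flags a hit and inhibition of aggregation exceeds 20%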;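 further: compound exposure lasted 3 days before fixation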;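 on nuclei count: percent of the per-plate median nuclei count of sample wells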); details: exon1htt(103Q)mCFP cell line, aggregate imaging, at 2 µM; inhibition of aggregation: stronger effect = higher value; nuclei count: measured here: cell count, toxicity
[3] = endothelial E-selectin expression blockers – imaging, HUVEC, immunofluorescence, MLSMR starter and 10KST1 sets, primary screen (AID 487); details: HUVEC TNFalpha-induced E-selectin immunofluorescence imaging, at 2 µM; inhibition: stronger effect = higher value; nuclei count: measured here: cell number, toxicity;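 on inhibition: signal is fraction of cell area covered by stained E-selectin grains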;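 on nuclei count: 100% = median nuclei count of all wells on the same plate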
[4] = target: Voltage-gated potassium channel subunit beta-2 (Rattus norvegicus) (UniProt P62483); experiment: inhibitors of rat Kvbeta2 reductase activity – biochemical, NADPH fluorescence, primary screen (AID 622;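 active means fluorescence slope higher than the sample average by over 3 SD, cut at about -0.22 in these data, passing the limit was not always enough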;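 further: slope of raw intensity against log time taken from 70 to 1610 s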); details: recombinant KvBeta, 4-cyanobenzaldehyde reduction, at 10 µM, stronger effect = higher value
Sequence of Voltage-gated potassium channel subunit beta-2 (Rattus norvegicus) (P62483 whole entry, looked up): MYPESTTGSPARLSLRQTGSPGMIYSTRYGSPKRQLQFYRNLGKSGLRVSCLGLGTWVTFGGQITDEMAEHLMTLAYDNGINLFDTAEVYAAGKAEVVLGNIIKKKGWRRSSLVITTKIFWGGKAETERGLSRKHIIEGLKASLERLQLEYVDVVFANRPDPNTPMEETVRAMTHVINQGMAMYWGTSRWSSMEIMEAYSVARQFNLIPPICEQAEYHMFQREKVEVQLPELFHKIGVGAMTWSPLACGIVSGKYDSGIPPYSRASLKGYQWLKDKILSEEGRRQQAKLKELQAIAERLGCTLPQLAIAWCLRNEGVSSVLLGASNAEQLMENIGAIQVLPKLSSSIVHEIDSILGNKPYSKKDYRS

[5] = target: Voltage-gated potassium channel subunit beta-2 (Rattus norvegicus) (UniProt P62483); experiment: enhancers of rat Kvbeta2 NADPH turnover – biochemical, NADPH fluorescence, primary screen (AID 623;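 active means NADPH fluorescence slope more negative than the mean of all samples by about 3 SD, 99.7% confidence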;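 further: fluorescence intensity change per second fitted from 20 to 320 s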); details: Recombinant KvBeta, NADPH fluorescence decrease slope, 10 min; at 10 µM; stronger effect = lower value
[6] = target: Alpha-2C adrenergic receptor (Homo sapiens) (UniProt P18825); experiment: compounds altering alpha2C-coupled GIRK flux – cell-based, HEK293 alpha2C/GIRK1/2, thallium flux, primary screen (AID 624;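 active means fluorescence slope after compound addition differing from the mean of all screened samples at 99.7% confidence, in either direction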;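 further: slope of fluorescence ratio to pre-addition baseline per second over 15 to 24 s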); details: thallium flux BTC fluorescence, at 10 µM, actives lie on both sides
Sequence of Alpha-2C adrenergic receptor (Homo sapiens) (P18825 whole entry, looked up): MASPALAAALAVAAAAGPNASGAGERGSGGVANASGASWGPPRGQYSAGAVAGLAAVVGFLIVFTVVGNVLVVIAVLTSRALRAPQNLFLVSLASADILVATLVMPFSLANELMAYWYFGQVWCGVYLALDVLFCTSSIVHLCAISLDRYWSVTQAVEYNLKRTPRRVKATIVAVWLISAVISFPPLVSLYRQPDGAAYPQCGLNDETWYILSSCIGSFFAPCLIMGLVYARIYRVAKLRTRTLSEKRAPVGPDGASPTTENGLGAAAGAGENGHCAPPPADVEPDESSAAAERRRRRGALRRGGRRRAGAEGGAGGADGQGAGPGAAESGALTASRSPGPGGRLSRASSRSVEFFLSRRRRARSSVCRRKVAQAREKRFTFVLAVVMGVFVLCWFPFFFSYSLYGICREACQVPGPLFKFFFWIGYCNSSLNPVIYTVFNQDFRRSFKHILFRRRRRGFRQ

[7] = blockers of RIG-like receptor reporter activation – cell-based, Sendai virus stimulus, luciferase, 10K MLSCN set, TLR/RLR signaling modifier project, primary screen (AID 602276;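 active means inhibition at or above 50% at 10 µM; inactive means inhibition below 50%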;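 further: firefly luciferase from ISG56 promoter only with Renilla not read in this screen; 0% = Sendai virus plus DMSO and 100% = medium plus DMSO without virus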); details: HEK293 RL24 IRF3 luciferase reporter, at 10 µM, stronger effect = higher value
[8] = TLR3 IRF3 reporter activation blockers – cell-based, poly I:C stimulus, luciferase, 10K MLSCN set, primary screen (AID 602277;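 active means inhibition of the reporter signal at or above 50%; inactive means inhibition below 50%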); details: HEK293-TLR3 RL24 IRF3 luciferase reporter, at 10 µM, stronger effect = higher value

| SMILES | cell count [1] | inhibition [1] | inhibition of aggregation [2] | nuclei count [2] [%] | inhibition [3] | nuclei count [3] [%] | fluorescence slope [4] | NADPH fluorescence slope [5] | slope [6] | inhibition [7] | inhibition [8] |
| --- | --- | --- | --- | --- | --- | --- | --- | --- | --- | --- | --- |
| COCCn1nnnc1CN1CCC(Cc2ccccc2)CC1 | 513 | -16.4% (inactive) | -12.1% (inactive) | 113 | -71.7% (inactive) | 96.1 | -0.484 (inactive) | -6.1e-05 (inactive) | 0.00482 (inactive) | 12.6% (inactive) | 13.6% (inactive) |
| CCCCN(Cc1cc2cc(OC)ccc2[nH]c1=O)C(=O)c1ccccn1 | 339 | -17.9% (inactive) | -18.3% (inactive) | 101 | -11.8% (inactive) | 89.4 | -0.332 (inactive) | -6.3e-05 (inactive) | 0.00511 (inactive) | -4.21% (inactive) | 98.1% (active) |
| CC(=O)Nc1ccc2c(c1)nc(CCNC(=O)c1ccccc1)n2C | 450 | 1.3% (inactive) | -15.3% (inactive) | 92.7 | -62.8% (inactive) | 170 | -0.54 (inactive) | -4.9e-05 (inactive) | 0.00514 (inactive) | 1.9% (inactive) | 98.7% (active) |
| CCN1C(=O)C(C(=O)Nc2ccc(OC)cc2)C2CC1(C)Oc1ccccc12 (centres undefined) | 489 | 4.3% (inactive) | -2% (inactive) | 104 | -4.8% (inactive) | 102 | -0.305 (inactive) | -5.8e-05 (inactive) | 0.0052 (inactive) | -34.3% (inactive) | -51.5% (inactive) |
| CCCC1(CCC)NC(=O)NC1=O | 548 | -3.3% (inactive) | -41.1% (inactive) | 65.5 | -34.4% (inactive) | 107 | -0.491 (inactive) | -4.7e-05 (inactive) | 0.00587 (inactive) | 6.49% (inactive) | 14.1% (inactive) |
| C/C(Cl)=C/Cn1c(SCc2ccc(Cl)cc2)nc2c1c(=O)[nH]c(=O)n2C | 551 | -9.4% (inactive) | 10.9% (inactive) | 108 | 15% (inactive) | 96.1 | -0.513 (inactive) | -2.3e-05 (inactive) | 0.00751 (inactive) | 4.08% (inactive) | 12% (inactive) |
| CC(=O)NC(CCS(C)(=O)=O)C(=O)Nc1cccc2ccccc12 (centres undefined) | 667 | 3.9% (inactive) | 18.3% (inactive) | 100 | -7.5% (inactive) | 108 | -0.564 (inactive) | -3.4e-05 (inactive) | 0.006 (inactive) | 1.24% (inactive) | 31.9% (inactive) |
| Cc1cc(C(=O)CN2C(=O)c3ccccc3C2=O)c(C)n1Cc1cccs1 | 522 | -14.8% (inactive) | -1% (inactive) | 112 | -3.3% (inactive) | 161 | -0.517 (inactive) | -0.000116 (inactive) | 0.00475 (inactive) | 14.6% (inactive) | 52.1% (active) |
| CCCCn1c(NCCC)nc2c1c(=O)[nH]c(=O)n2C | 383 | -6.2% (inactive) | -0.7% (inactive) | 114 | -38% (inactive) | 124 | -0.402 (inactive) | -0.000106 (inactive) | 0.00598 (inactive) | 16% (inactive) | 29.1% (inactive) |
| Cc1onc(-c2ccccc2Cl)c1C(=O)NCc1cccnc1 | 700 | 1% (inactive) | 8.2% (inactive) | 97.9 | 8.5% (inactive) | 92.3 | -0.523 (inactive) | 1.3e-05 (inactive) | 0.00593 (inactive) | 17.8% (inactive) | 19.3% (inactive) |
| Cc1ccc(N2CCN(C(=O)c3ccccc3)CC2)c(C)c1 | 484 | -0.5% (inactive) | 1.9% (inactive) | 100 | -70.1% (inactive) | 106 | -0.413 (inactive) | -6.4e-05 (inactive) | 0.00418 (inactive) | 12% (inactive) | 0.924% (inactive) |
| c1cc2c(cc1Nc1nc(-c3ccc4c(c3)OCO4)cs1)OCCO2 | 351 | 0.4% (inactive) | 10% (inactive) | 104 | -36.9% (inactive) | 118 | -0.188 (inactive) | -2.8e-06 (inactive) | 0.00387 (inactive) | -63.5% (inactive) | -126% (inactive) |
| Cn1c(C(=O)NCCN2CCN(c3ccccc3F)CC2)cc2c(=O)n(C)c3ccccc3c21 | 1100 | 11% (inactive) | 12.6% (inactive) | 119 | -30.2% (inactive) | 112 | -0.571 (inactive) | -2.1e-05 (inactive) | 0.00598 (inactive) | 4.48% (inactive) | 16% (inactive) |
| O=C(OCn1nnc2ccccc2c1=O)c1cc2ccccc2o1 | 544 | -3.9% (inactive) | 19.5% (inactive) | 76.7 | -10.4% (inactive) | 90.4 | -0.447 (inactive) | -3.1e-05 (inactive) | 0.00552 (inactive) | -2.91% (inactive) | 27.7% (inactive) |
